# Over roughly 33,000 sequences, “normalized occupancy” has its median near 0.075; the highest 2% begin near 0.095. The sample as a whole holds a higher share of the highest values than the screen did.
# Biological target: MaxL homodimer (Homo sapiens, UniProt P61244 1-160)
# Experiment: universal protein-binding microarray (PBM); PBS-based mixture, 10 nM His-tagged protein dimer, 2% milk, 200 ng/uL BSA, 50 ng/uL salmon testes DNA, 0.02% TX-100; detection with Alexa 488 anti-His antibody;; high values mean tight binding
# Settings: protein: recombinant; tags: C-terminal His-tag (pET21a); chain copies: 2; dsDNA, one strand shown
# How it was run: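 Each 8-mer received a fluorescence intensity from GenePix 4400A scans of Agilent 4 x 44 K 'all 10-mer' universal arrays. Those arrays had been incubated with His-tagged protein dimer at 10 nM, and the bound protein was marked with a fluorophore-conjugated anti-His antibody at 10 ng/μL. Binding occupancy is the intensity scaled to that of the highest-ranked sequence word.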
# Sequence of MaxL homodimer (P61244 whole entry): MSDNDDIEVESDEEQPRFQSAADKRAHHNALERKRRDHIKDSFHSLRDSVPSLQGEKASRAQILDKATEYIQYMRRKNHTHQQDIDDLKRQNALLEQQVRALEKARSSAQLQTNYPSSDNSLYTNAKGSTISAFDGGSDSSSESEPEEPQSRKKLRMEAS
row,Sequence,binding signal [normalized occupancy]
1,AACGTGCT,0.115
2,TACATGCA,0.0895
3,ATTGTTAA,0.0765
4,CCGTGATA,0.0782
5,CAAACGTG,0.103
6,CTGGACGA,0.0734
7,AATACATG,0.0934
8,ACGGGTGA,0.0801
9,GTGTGAGA,0.0806
10,TCATATGA,0.0914
11,ACACGCTG,0.108
12,ATCACGCC,0.0864
13,CACGTGCC,0.521
14,CCATGCTA,0.0945
15,ACATCACG,0.0884
16,AAAAAGCA,0.078
17,CTAGTGGC,0.0765
18,ACACATGT,0.127
19,GACAGTAA,0.0794
20,CCGTACGC,0.072
21,ACATGAGG,0.108
22,CGGCGTGA,0.0839
23,CTCCCGAA,0.0776
24,AATGCGCC,0.0731
25,AGGGTGGA,0.074

row,Sequence,binding signal [normalized occupancy]
1,CTTTACCA,0.0764
2,ATCACATA,0.0859
3,GGGACCAC,0.078
4,ATCACGTG,0.363
5,ATGATGTG,0.088
6,ATAGCATA,0.0872
7,ACGCGTTC,0.0785
8,ACATGGGG,0.101
9,ATAACGTG,0.113
10,AGACGTTC,0.0744
11,ATGTTGCA,0.0888
12,GCCATGCA,0.0904
13,CATCCACA,0.0859
14,CACGCGGA,0.15
15,AGCGTTGC,0.0728
16,ATGGCATG,0.0968
17,CCATGGCG,0.0768
18,ACACATGC,0.137
19,TACGTAGA,0.0768
20,GTTGAAGA,0.082
21,CCGTGCGC,0.0813
22,CGTTTAGA,0.0747
23,CGCACTGA,0.0735
24,CCCGTAAA,0.0752
25,ACACTCTG,0.0741

row,Sequence,binding signal [normalized occupancy]
1,ACGCGTGG,0.139
2,AGACGTGG,0.0819
3,AGCACGCG,0.156
4,ACCTCGTG,0.156
5,GGAGAACA,0.0748
6,AAACCACA,0.0814
7,CTGCATTC,0.0735
8,TGCCCAAA,0.0731
9,ATGCATCG,0.0835
10,ATGTCTCG,0.0802
11,ACCATGGG,0.0927
12,AACATACC,0.086
13,AGTGCTCA,0.0761
14,CGCGCGCA,0.075
15,AAACACGT,0.106
16,ACACGTGA,0.383
17,ACGGGGAC,0.0795
18,GGTCTGTA,0.0752
19,AACGTTTC,0.0739
20,AACATGGT,0.0843
21,ATGAAGGG,0.0755
22,ACACGCGC,0.112
23,AAAATGAC,0.0766
24,AGCATGGG,0.106
25,TGGGTGAA,0.0791

row,Sequence,binding signal [normalized occupancy]
1,AGTGCCTC,0.0729
2,AACGCGTA,0.0792
3,CATAAATC,0.0857
4,GCGTGTGA,0.0941
5,GCGACGCA,0.0736
6,ACGTGATG,0.103
7,ACACATTG,0.102
8,AGGTCTCA,0.074
9,GTATGGGA,0.0804
10,CCCGTCCC,0.0747
11,AGAGTGGG,0.0749
12,CGTGTGCA,0.0981
13,ACATCGTA,0.0832
14,AAACGTTA,0.0739
15,GACGTGAA,0.0766
16,CAGGCATG,0.0964
17,CGCGACGA,0.0728
18,AACCACGC,0.0983
19,AATCGTAC,0.0751
20,AGCACACG,0.0942
21,ACGTGCCC,0.0948
22,ATAAGAGG,0.073
23,ACGCGCTG,0.077
24,AAACCCAA,0.0746
25,AATGCCGC,0.0765

row,Sequence,binding signal [normalized occupancy]
1,TCGTTCCA,0.0775
2,AATAACAA,0.0746
3,CCTACAGG,0.0722
4,ACGCACCT,0.0799
5,AACACGCT,0.0974
6,ACGCACTA,0.0766
7,GTCACTAA,0.0757
8,ATGTGGTC,0.0985
9,CATACGCG,0.0762
10,AAGCATGT,0.0997
11,ATGATGCG,0.0869
12,CGTGTGGC,0.0953
13,ACACACGA,0.0911
14,AATGCGGC,0.0814
15,CATGCTGC,0.122
16,AGATGTGA,0.085
17,TAGTGGCA,0.0787
18,AGAAACCC,0.0744
19,ACATTTTC,0.0796
20,TAGCATCA,0.0821
21,ATCATATG,0.0972
22,AATGCACC,0.0777
23,ACCACATA,0.0854
24,AAGTGTAA,0.0802
25,CTCGTGAC,0.104

row,Sequence,binding signal [normalized occupancy]
1,CAACCGTA,0.0753
2,AGCAGATC,0.077
3,CCCACAGC,0.0741
4,GACCATGA,0.0823
5,CAGTGCTC,0.0745
6,GACCATGC,0.109
7,AGGCATGC,0.1
8,CGAAGGTA,0.0721
9,CCAACCCA,0.0759
10,CATGCAGA,0.0959
11,GTAGTAAA,0.0757
12,AGATAATC,0.0755
13,CCGCGAGG,0.0805
14,CCACGCCA,0.0991
15,ACCCAAAG,0.072
16,ACGTTCGA,0.0752
17,GCGCATGA,0.0897
18,AGACCTTA,0.0772
19,CATGAGTC,0.091
20,GCACGTCC,0.0788
21,ACGTGAGT,0.0893
22,ATTATTTG,0.0793
23,GTATGGAA,0.0836
24,CCATATAG,0.087
25,CACGTGAA,0.231

row,Sequence,binding signal [normalized occupancy]
1,AGCCCTCC,0.0723
2,ATACATGA,0.0834
3,CACCCGTA,0.0782
4,CTCCATGC,0.0969
5,GACAAAAC,0.0749
6,GATAGTGC,0.0782
7,TACGCGGA,0.0723
8,AACACACA,0.0847
9,CAATGCGA,0.0774
10,CGCCATGC,0.0988
11,AATGCGTC,0.0736
12,ACCGCATA,0.0828
13,CATTGACG,0.0792
14,CCCCACGG,0.0843
15,CTGTGATC,0.0728
16,CATAGGGG,0.085
17,GGTTTGTA,0.0749
18,CACTTCAG,0.0728
19,GACGCTTA,0.0768
20,AAGCGCGG,0.0752
21,GCAGAATA,0.0753
22,CCCACACA,0.0838
